{
  "source": "PubChem BioAssay (NCATS)",
  "key": {"[1]": {"test": "AP1 Signaling Pathway (AID 357; active = well fitted curve in either direction with a large enough effect, not every such curve was filed as active;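 note: ME-180 reporter cells stimulated with EGF at its EC50 level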)", "details": "ME-180 AP-1-bla reporter, EGF-induced, beta-lactamase ratio, 5 h; at 17.2 µM (top of the series) unless noted", "in_short": "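Modulation of EGF-driven AP-1 transcription was assessed with a beta-lactamase reporter in ME-180 cells. Compound and EC50 EGF were co-incubated 5 hours at 37 °C before 2.5-hour CCF4 loading at room temperature and dual-emission reading.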"}, "[2]": {"molecular_target": "Pyruvate kinase PKM (Homo sapiens) (UniProt P14618)", "sequence (P14618 whole entry, looked up)": "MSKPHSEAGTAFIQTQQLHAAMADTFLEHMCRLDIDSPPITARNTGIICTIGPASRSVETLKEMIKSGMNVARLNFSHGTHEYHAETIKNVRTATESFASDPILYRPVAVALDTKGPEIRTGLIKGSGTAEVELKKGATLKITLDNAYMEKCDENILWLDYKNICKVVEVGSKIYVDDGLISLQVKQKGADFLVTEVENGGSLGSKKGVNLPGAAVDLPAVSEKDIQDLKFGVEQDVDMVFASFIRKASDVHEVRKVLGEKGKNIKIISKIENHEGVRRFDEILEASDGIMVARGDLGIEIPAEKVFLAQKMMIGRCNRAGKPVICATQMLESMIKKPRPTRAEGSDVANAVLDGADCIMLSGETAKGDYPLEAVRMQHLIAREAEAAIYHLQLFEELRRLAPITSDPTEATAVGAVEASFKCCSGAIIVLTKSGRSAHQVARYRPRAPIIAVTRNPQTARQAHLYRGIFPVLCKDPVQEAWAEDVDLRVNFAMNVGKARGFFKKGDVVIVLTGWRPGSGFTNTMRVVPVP", "test": "qHTS Assay for Inhibitors of Human Muscle Pyruvate Kinase (AID 958)", "details": "purified human PKM enzyme activity; series mostly up to 57.5 µM", "in_short": "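ATP production by PKM2 detected via luciferase luminescence after 1 h room-temperature reaction (0.1 nM enzyme, PEP at Km 0.5 mM, ADP 0.1 mM, pH 7.2 imidazole buffer). Inhibition scaled to no-enzyme control; activation referenced to 0.3 nM enzyme wells.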"}, "[3]": {"molecular_target": "Pyruvate kinase (Leishmania mexicana) (UniProt Q27686)", "sequence (Q27686 2-499 E452W)": "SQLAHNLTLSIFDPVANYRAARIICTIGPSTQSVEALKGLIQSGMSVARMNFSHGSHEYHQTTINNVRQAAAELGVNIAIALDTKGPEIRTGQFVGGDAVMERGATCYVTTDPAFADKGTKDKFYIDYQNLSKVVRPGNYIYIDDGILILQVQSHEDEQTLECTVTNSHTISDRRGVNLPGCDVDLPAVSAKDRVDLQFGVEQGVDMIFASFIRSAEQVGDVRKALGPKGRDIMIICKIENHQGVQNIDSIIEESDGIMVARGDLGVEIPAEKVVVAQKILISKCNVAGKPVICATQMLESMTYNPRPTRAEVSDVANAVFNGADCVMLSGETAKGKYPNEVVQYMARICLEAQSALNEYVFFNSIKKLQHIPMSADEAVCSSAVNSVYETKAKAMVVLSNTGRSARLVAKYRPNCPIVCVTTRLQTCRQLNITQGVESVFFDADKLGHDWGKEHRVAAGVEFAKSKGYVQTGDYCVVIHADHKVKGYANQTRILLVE", "test": "qHTS Validation Assay for Activators of Leishmania Mexicana Pyruvate Kinase (AID 959)", "details": "purified L. mexicana pyruvate kinase, enzyme activity; series mostly up to 57.5 µM", "in_short": "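An endpoint luciferase assay: 0.2 nM LmPYK E451W turns over 0.5 mM PEP with 0.1 mM ADP for 1 h at room temperature, pH 7.2, before PKLight addition. Values are normalized to DMSO-only wells.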"}, "[4]": {"test": "qHTS Assay for Identification of Small Molecule Antagonists for NFkB Signaling Pathway (AID 895; active = well fitted inhibition curve with a large enough effect in the signal ratio, with a control signal flat, not every such curve was filed as active; the % refers to the signal ratio; note: potency is the fitted concentration of half-maximal effect)", "details": "NFkB beta-lactamase reporter cells, FRET ratio 460/530; series mostly up to 38.3 µM", "in_short": "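Beta-lactamase reporter read-out (460 and 530 nm emission ratio, 405 nm excitation, 2 hrs substrate loading RT) after 5 hr stimulation with 10 pM TNF alpha in compound-treated NFkB-bla ME-180 cells in low-serum medium.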"}, "[5]": {"molecular_target": "Tumor susceptibility gene 101 protein (Homo sapiens) (UniProt Q99816)", "sequence (Q99816 whole entry, looked up, the tested form may be a part)": "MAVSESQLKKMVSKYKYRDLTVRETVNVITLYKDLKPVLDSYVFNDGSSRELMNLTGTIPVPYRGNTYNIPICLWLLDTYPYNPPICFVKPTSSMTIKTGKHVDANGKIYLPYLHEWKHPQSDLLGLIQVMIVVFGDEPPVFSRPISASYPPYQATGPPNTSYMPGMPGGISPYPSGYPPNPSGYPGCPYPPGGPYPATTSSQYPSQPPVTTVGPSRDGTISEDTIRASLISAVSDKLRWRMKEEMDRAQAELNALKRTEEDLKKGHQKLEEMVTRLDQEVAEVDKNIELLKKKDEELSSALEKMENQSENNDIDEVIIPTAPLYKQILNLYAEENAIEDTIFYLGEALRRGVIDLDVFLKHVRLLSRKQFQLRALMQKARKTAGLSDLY", "test": "qHTS Assay for Iinhibitors of HIV-1 Budding by Blocking the Interaction of PTAP/TSG101: Hit Validation (AID 651600); note: nearly all actives have a fitted effect of over 70% in size", "details": "PTAP peptide/TSG101 UEV interaction, biochemical assay; series mostly up to 57.5 µM", "in_short": "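Compounds are added to the Tsg101 binding domain (10 uM final) in pH 7.5 HEPES buffer. FITC-PTAP peptide follows at 50 nM final. After 20 min at r.t., polarized FITC emission is measured.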"}},
  "note": "A number with no mark means an inactive call. Inconclusive results are not listed. Entries that show only a call come without a potency. The source made the active and inactive calls. Unless noted, calls come from the whole dose curve; as a rule, active = well fitted curve in the direction sought with a large enough effect; inconclusive = small, poorly fitted or top-dose-only effect, or another doubt; inactive = no such curve, though single readings can be large; an effect the other way counts as inactive or inconclusive.",
  "data": [
    {"compound": "CCCN1CCC[C@H](c2cccc(C#N)c2)C1", "values": [
      {"measurement": "activity change, negative = inhibition", "setting": "[1]", "value": "7.99% [at 38 µM]"}
    ]},
    {"compound": "COc1ccc2[nH]c3c(c2c1)CCN=C3C", "values": [
      {"measurement": "activity change, negative = inhibition", "setting": "[1]", "value": -4.7, "unit": "%"}
    ]},
    {"compound": "CN[C@@H](C)[C@@H](O)c1ccccc1", "values": [
      {"measurement": "Potency", "setting": "[2]", "value": "7.94 µM (active)"},
      {"measurement": "outcome", "setting": "[3]", "value": "inactive"}
    ]},
    {"compound": "Oc1ccc2c3c1O[C@@H]1[C@@H](O)CC[C@]4(O)[C@H](C2)N(CC2CCC2)CC[C@@]314", "values": [
      {"measurement": "Potency", "setting": "[4]", "value": "inactive"}
    ]},
    {"compound": "C[N+]1(C)CCO[C@@](O)(c2ccc(-c3ccc([C@]4(O)C[N+](C)(C)CCO4)cc3)cc2)C1", "values": [
      {"measurement": "Potency", "setting": "[4]", "value": "inactive"}
    ]},
    {"compound": "Oc1cc2c(cc1O)[C@H]1c3ccccc3CN[C@@H]1CC2", "values": [
      {"measurement": "Potency", "setting": "[4]", "value": "6.31 µM (active)"},
      {"measurement": "Potency", "setting": "[2]", "value": "inactive"}
    ]},
    {"compound": "CN1CC=C2C(C#N)=C(N)C(C#N)(C#N)C(c3ccncc3)C2C1", "note": "(stereo not given)", "values": [
      {"measurement": "Potency", "setting": "[5]", "value": "inactive"}
    ]},
    {"compound": "C[C@]12Cc3cn4c(nc3C=C1CC[C@H]1[C@@H]2CC[C@@]2(C)[C@H]1CC[C@@]2(O)C#N)nc1ccccc14", "values": [
      {"measurement": "Potency", "setting": "[2]", "value": "inactive"}
    ]}
  ]
}
